Measurements taken from PubChem BioAssay (EPA / NIEHS).
Active and inactive are the calls of the source. Rule for the calls: active = hit-call score of the fitted dose curve at least 0.9, where 1 is the maximum; inactive = score below 0.9.

Assay: CEETOX_H295R_TESTO: CeeTox H295R High-throughput Steroidogenesis Assay for Testosterone (TESTO) (AID 2283457);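 for AC50: cells exposed to chemicals for 48 h before medium collection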
Conditions: actives raise or lower the signal
Outline: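 Testosterone secreted into the medium over 48 h by H295R cells (maximum passage 10) was quantified by LC-MS/MS after MTBE extraction. Fitted in both directions against DMSO, with concentrations diluted until MTT viability was ≥70%.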

Compound | outcome | AC50
CC1(C)[C@H](C(=O)OCc2cccc(Oc3ccccc3)c2)[C@@H]1C=C(Cl)Cl | inactive | 
Nc1cc([N+](=O)[O-])ccc1Cl | inactive | 
C=CC(C)(C)O | inactive | 
O=c1cc(-c2ccccc2)oc2cc(O)cc(O)c12 |  | 5610 nM (active)
O=C(O)C[C@H](O)C[C@H](O)/C=C/c1c(C2CC2)nc2ccccc2c1-c1ccc(F)cc1 |  | 87.1 nM (active)
COc1cc2ncnc(Nc3cccc(Cl)c3)c2cc1OC | inactive | 
